High-throughput results as filed in PubChem.
ERG-DNA inh = inhibitors of human ERG Ets domain-DNA interaction. P11308. fluorescence polarization, His-ERG Ets domain / labelled DNA. Potency, µM (top dose mostly 76.9 µM), without a hit: top-dose FP activity, negative = inhibition, usual class: inhibitors. 370,000 tested, 0.028% active. AID 624246; active = well fitted inhibition curve with a large enough effect in the polarisation, with a control signal flat; inconclusive = small, poorly fitted or top-dose-only effect, or effect the other way, or a change in a side signal; inactive = no such curve, though single readings can be large or run the other way; the % refers to the polarisation;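 also: polarization taken with two DNA probes labelled with fluorescein and Texas red; potency is read from the fitted curve at half-maximal effect; % of control where 0% means no effect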
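His-tagged ERG Ets domain (1 uM in the protein solution; 300mM KCl, 50mM Tris-HCl, 1mM EDTA, 1mM DTT, pH 7.5) received compound, then a probe mix of 5 nM fluorescein-DNA and 100nM Texas-615-DNA. Fluorescence polarization was read for both dyes.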
BLM helicase inh = inhibitors of human Bloom syndrome helicase BLM | P54132 | recombinant BLM DNA unwinding, fluorescence dequenching | Potency, µM (doses to about 56.1 µM), without a hit: at the top dose activity change, negative = inhibition, hits mostly inhibitors | 350,000 tested, 0.2% active;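 also: potency is read from the fitted curve at half-maximal effect; plate controls were vehicle for no effect and no enzyme for full effect; nearly all actives have a fitted effect of over 35% in size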
RECQ1 inh-1 = blocks DNA unwinding by human RECQ1; RECQ1 DNA unwinding, red fluorescence kinetic read; P46063; Potency, µM (highest dose often 57.3 µM), for the others: top-dose activity, negative = inhibition, actives largely listed as inhibitors; 240,000 tested, 0.54% active; AID 2549;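 also: potency is read from the fitted curve at half-maximal effect; plate controls were vehicle for no effect and no enzyme for full effect; nearly all actives have a fitted effect of over 30% in size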
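RECQ1T1 50 nM; forked duplex (20 bp + 30-nt ss tails) 200 nM, ATP 2 mM final; pH 8.0, 2 mM MgCl2, 2.5 ug/ml poly(dI-dC); 15 min compound preincubation; discontinuous kinetic read over 2 h at RT.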
APE1 inh-1 = APE1 (human) endonuclease inhibition | recombinant APE1, TAMRA/BHQ-2 abasic DNA cleavage fluorescence | 350,000 tested, 0.35% active | AID 2517 | Potency, µM (top dose mostly 65.8 µM), inactives show at the highest dose activity change, negative = inhibition, actives largely listed as inhibitors | P27695;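 also: potency is read from the fitted curve at half-maximal effect; plate controls were vehicle for no effect and reference inhibitor for full effect; nearly all actives have a fitted effect of over 55% in size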
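Endonuclease cleavage of a quenched abasic-site DNA duplex (50 nM) by APE1 (0.75 nM) was tracked by TAMRA dequenching. Compounds were preincubated with enzyme 15 min at room temperature; data normalized to buffer-only and DMSO wells plus NSC13755 control.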
WRN helicase inh = blocks human WRN helicase; WRN helicase unwinding, fluorescent forked duplex, kinetic; 360,000 tested, 0.46% active; Potency, µM (series often up to 114 µM), for the others: top-dose activity change, negative = inhibition, usual class: inhibitors; also: potency is read from the fitted curve at half-maximal effect; % is scaled to controls: 0 for no effect and ±100 for the full control effect; nearly all actives have a fitted effect of over 55% in size
Target sequence (Q14191 whole entry, looked up): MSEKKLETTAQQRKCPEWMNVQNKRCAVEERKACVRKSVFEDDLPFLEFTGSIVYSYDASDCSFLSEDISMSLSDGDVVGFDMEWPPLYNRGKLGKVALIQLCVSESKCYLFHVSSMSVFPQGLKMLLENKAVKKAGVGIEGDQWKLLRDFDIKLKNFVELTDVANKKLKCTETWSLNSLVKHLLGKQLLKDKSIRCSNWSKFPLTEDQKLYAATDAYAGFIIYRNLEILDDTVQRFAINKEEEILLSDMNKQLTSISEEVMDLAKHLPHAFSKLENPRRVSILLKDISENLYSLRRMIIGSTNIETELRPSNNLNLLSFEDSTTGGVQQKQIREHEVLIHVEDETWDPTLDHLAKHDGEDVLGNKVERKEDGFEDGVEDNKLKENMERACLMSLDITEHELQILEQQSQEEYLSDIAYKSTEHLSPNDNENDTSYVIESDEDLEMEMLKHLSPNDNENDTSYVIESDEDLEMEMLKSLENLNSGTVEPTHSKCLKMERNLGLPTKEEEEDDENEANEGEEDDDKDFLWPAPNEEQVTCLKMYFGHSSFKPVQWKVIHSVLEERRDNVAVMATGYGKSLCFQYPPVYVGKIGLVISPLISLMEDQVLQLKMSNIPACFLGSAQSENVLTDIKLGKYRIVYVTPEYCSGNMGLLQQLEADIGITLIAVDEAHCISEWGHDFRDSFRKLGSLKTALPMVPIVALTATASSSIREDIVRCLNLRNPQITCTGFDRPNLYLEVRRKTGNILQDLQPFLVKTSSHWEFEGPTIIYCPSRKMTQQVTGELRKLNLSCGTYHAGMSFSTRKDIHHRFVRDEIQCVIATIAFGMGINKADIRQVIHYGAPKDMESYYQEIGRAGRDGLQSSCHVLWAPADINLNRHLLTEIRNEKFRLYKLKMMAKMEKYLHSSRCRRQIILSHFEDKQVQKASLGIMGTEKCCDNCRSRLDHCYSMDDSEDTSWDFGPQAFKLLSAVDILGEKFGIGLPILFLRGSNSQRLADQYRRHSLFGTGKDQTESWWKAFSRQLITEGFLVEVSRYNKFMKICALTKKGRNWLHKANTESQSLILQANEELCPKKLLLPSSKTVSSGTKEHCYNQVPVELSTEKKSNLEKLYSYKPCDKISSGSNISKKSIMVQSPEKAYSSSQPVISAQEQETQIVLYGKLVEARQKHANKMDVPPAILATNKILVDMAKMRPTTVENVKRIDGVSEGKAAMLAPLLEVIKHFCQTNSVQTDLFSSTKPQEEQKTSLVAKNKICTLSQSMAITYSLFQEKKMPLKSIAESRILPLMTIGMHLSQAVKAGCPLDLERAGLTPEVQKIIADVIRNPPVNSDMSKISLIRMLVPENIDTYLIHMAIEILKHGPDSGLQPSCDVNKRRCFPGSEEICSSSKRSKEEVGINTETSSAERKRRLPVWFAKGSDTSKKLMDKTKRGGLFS
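Fluorescence dequenching readout, ex 525 nm/em 598 nm, kinetic mode: forked duplex DNA (100 nM final) with adjacent fluorophore and quencher unwound by WRN (20 nM final) with 2 mM ATP. Compound preincubation 15 min, room temperature.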
GCN5L2 inh-1 = blocks human GCN5L2 histone acetyltransferase; Q92830; GCN5L2 HAT assay, ThioGlo1 CoA-SH fluorescence; Potency, µM (top dose mostly 58.9 µM), without a hit: at the top dose activity change, negative = inhibition, actives largely listed as inhibitors; 390,000 tested, 0.21% active; AID 504327; also: potency is read from the fitted curve at half-maximal effect; % is scaled to controls: 0 for no effect and ±100 for the full control effect
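Enzyme at 20nM final was mixed with library compounds for 15 min at room temperature. Peptide H3(1-25) at 75uM, acetyl-CoA at 70uM and ThioGlo1 at 50uM were then added. Plates were read immediately and after 20 min (Ex340nm/Em540nm).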
DNA dye displace = counter-screen for APE1 inhibitors: DNA dye displacement; DNA fluorescent dye displacement counterscreen, fluorescence; Potency, µM (highest dose often 28.5 µM), inactives show top-dose activity change, negative = inhibition, usual class: inhibitors; shares compounds with APE1 inh-1; AID 2564; 480 tested, 7% active;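 also: loss of thiazole orange fluorescence as the dye is displaced from duplex DNA; potency is read from the fitted curve at half-maximal effect; 0% = ThO with dsDNA and no compound and -100% = ThO without dsDNA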
Endo IV inh = Endo IV (E. coli) inhibition counter-screen. shares compounds with APE1 inh-1. E. coli Endo IV, fluorogenic AP-site DNA cleavage. Potency, µM (titrated, usually from 27.1 µM), inactives show at the highest dose activity change, negative = inhibition, most hits filed as inhibitors. 560 tested, 4% active. AID 2565;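 also: potency is read from the fitted curve at half-maximal effect; plate controls were uninhibited enzyme wells for no effect and no enzyme buffer wells for full effect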
APE1 inh-2 = APE1 (human) endonuclease inhibition, confirmation; 750 tested, 44% active; Potency, µM (top dose mostly 57.1 µM), for the others: at the highest dose activity change, negative = inhibition, hits mostly inhibitors; purified APE1, fluorogenic abasic-site DNA cleavage; shares compounds with APE1 inh-1; AID 2572; also: potency is read from the fitted curve at half-maximal effect; % is scaled to controls: 0 for no effect and ±100 for the full control effect; nearly all actives have a fitted effect of over 30% in size
APE1 FP inh = compounds that displace a DNA probe from human APE1; shares compounds with APE1 inh-1; APE1 binding to TAMRA-labelled double-stranded DNA, fluorescence polarization displacement; Potency, µM (highest dose often 28.5 µM), for inactives: top-dose activity, negative = inhibition, hits mostly inhibitors; 480 tested, 7% active; AID 2573; also: potency is read from the fitted curve at half-maximal effect; % is scaled to controls: 0 for no effect and ±100 for the full control effect
RECQ1 conf = confirmation of human RECQ1 helicase inhibitors. Potency, µM (series often up to 229 µM), inactives show top-dose activity change, negative = inhibition, usual class: inhibitors. 610 tested, 28% active. RECQ1 helicase DNA unwinding, fluorescence. shares compounds with RECQ1 inh-1; also: potency is read from the fitted curve at half-maximal effect; % is scaled to controls: 0 for no effect and ±100 for the full control effect; nearly all actives have a fitted effect of over 45% in size
RECQ1 ADP FP = ADP displacement flagged in RECQ1 inhibitor counter-screen. shares compounds with RECQ1 inh-1. 530 tested, 27% active. ADP fluorescence polarization displacement counterscreen. Potency, µM (top dose mostly 228 µM), for the others: at the highest dose activity change, negative = inhibition, usual class: inhibitors; also: potency is read from the fitted curve at half-maximal effect; % is scaled to controls: 0 for no effect and ±100 for the full control effect; nearly all actives have a fitted effect of over 45% in size
RECQ1 inh-2 = blocks human RECQ1 DNA unwinding; Potency, µM (series often up to 119 µM), without a hit: top-dose activity, negative = inhibition, most hits filed as inhibitors; 1,100 tested, 15% active; recombinant RECQ1 DNA unwinding, red fluorescence; shares compounds with RECQ1 inh-1; AID 504841; also: potency is read from the fitted curve at half-maximal effect; % is scaled to controls: 0 for no effect and ±100 for the full control effect; nearly all actives have a fitted effect of over 50% in size
GCN5L2 inh-2 = confirmation of human GCN5L2 histone acetyltransferase inhibitors; AID 588347; 140 tested, 70% active; GCN5L2 HAT, ThioGlo1 CoA fluorescence, 20 min; Potency, µM, usual class: inhibitors; shares compounds with GCN5L2 inh-1
Active calls of the source: *; ? = inconclusive; . = no result shown; ! = not confirmed by another sample; [ ] = remark or other dose. This is a sample that favours compounds with a hit; in the whole collection about 0.88% have one here. Unless noted, calls follow the shape of the dose curve; as a rule, active = well fitted curve in the direction sought with a large enough effect; inconclusive = small, poorly fitted or top-dose-only effect, or another doubt; inactive = no such curve, though single readings can be large; an effect the other way counts as inactive or inconclusive.

SMILES | ERG-DNA inh | BLM helicase inh | RECQ1 inh-1 | APE1 inh-1 | WRN helicase inh | GCN5L2 inh-1 | DNA dye displace | Endo IV inh | APE1 inh-2 | APE1 FP inh | RECQ1 conf | RECQ1 inh-2 | others
Cc1ccc(C(=O)Nc2ccc(S(=O)(=O)O)c3cc(S(=O)(=O)O)cc(S(=O)(=O)O)c23)cc1NC(=O)c1cccc(NC(=O)Nc2cccc(C(=O)Nc3cc(C(=O)Nc4ccc(S(=O)(=O)O)c5cc(S(=O)(=O)O)cc(S(=O)(=O)O)c45)ccc3C)c2)c1 | . | -10% | 20µM* | 22µM* | . | ? | . | 14µM* | 8.9µM* | . | 2.5µM* | . | RECQ1 ADP FP=200%
Cc1nn(CC(=O)NC2C(=O)N3C(C(=O)O)=C(CSc4nnnn4C)CSC23)cc1Br (centres undefined) | -9% | 4% | -8% | ? | -7%[11.6 µM] | -2% | . | . | . | . | 1% | . | RECQ1 ADP FP=?
Cc1ccc(C)n1Cc1ccc(C(=O)O)cc1 | 2% | 85% | 7.1µM* | 3.5µM* | 2.8µM* | 16µM* | . | . | 14µM* | . | 20µM* | .
COc1ccc(CCn2c(O)cc3nn(-c4nc5ccccc5s4)c(=O)c-3c2C)cc1 | -1% | -27% | 25µM* | 32µM* | ? | 25µM* | ? | 9% | 16µM* | 4% | 20%[114 µM] | -15% | RECQ1 ADP FP=-3%[91.9 µM];GCN5L2 inh-2=?
COC(=O)CCCC1=CC2=CC(=O)C(C)(OC(=O)c3cccs3)C(=O)C2=CN1Cc1ccco1 (centres undefined) | -3% | -10%[12.4 µM] | ? | ? | -19%[57.1 µM] | -17% | 2% | -2% | -11%[24.4 µM] | ? | . | 9%
Cc1ccc(S(=O)(=O)N2CCCCC2CCNC(=O)C(=O)NCC2CCCO2)cc1 (centres undefined) | . | . | . | 12% | -13% | -6% | . | . | . | . | . | .
COc1cccc(-c2oc3ccc(C)cc3c(=O)c2O)c1 | -3% | -4% | . | . | . | -18% | . | . | . | . | . | .
Nc1c(C(=O)NCc2ccco2)sc2nc(N3CCOCC3)c3c(c12)CCCC3 | 0% | -10% | -11% | ? | -1% | ? | . | . | . | . | . | . | GCN5L2 inh-2=?
CC1(OC(=O)c2cccs2)C(=O)C=C2C=C3CCCN3C=C2C1=O (centres undefined) | -20% | 22µM* | 25µM* | 8.9µM* | ? | -3% | 0% | 17% | ? | -8% | 35µM* | ? | RECQ1 ADP FP=35µM*
COc1cccc2c1NC(C(=O)O)C1CC=CC21 (centres undefined) | 11% | 16µM* | 8.9µM* | 11µM* | 13µM* | 11µM* | ? | -11% | 16µM* | -48% | . | ? | GCN5L2 inh-2=?
CCCCC1=CC2=C(c3ccco3)C(=O)C(C)(OC(=O)c3ccc(OC)cc3)C(=O)C2=CN1Cc1ccco1 (centres undefined) | 8% | ? | 6.3µM*! | 7.1µM* | 0% | -17% | -9% | -3% | ? | -4% | . | -9%
O=C(/C=C/c1ccc(O)c(O)c1)OC1C(O)CC(OC(=O)/C=C/c2ccc(O)c(O)c2)(C(=O)O)CC1O (centres undefined) | -9% | 6% | -2% | ? | -3% | 1% | -7% | 104% | -11%[24.4 µM] | ? | 6% | . | RECQ1 ADP FP=-3%
CC(C)(C)n1ncc2c(=O)n(Cc3c(Cl)ccc(Cl)c3Cl)cnc21 | . | . | . | -2% | . | . | . | . | . | . | . | .
Nc1cc2nc[nH]c2cc1N | -14% | ? | 1.8µM* | -7% | ? | -7% | . | . | ? | . | 8%[114 µM] | . | RECQ1 ADP FP=?
COC(=O)/C=C/c1ccc2c(c1)OCO2 | -4% | 0% | 3% | -2% | -4% | -9% | . | . | . | . | . | .
COc1ccc(Nc2nnc(-c3ccc(O)cc3)c3ccccc23)cc1C(N)=O | -4% | -11% | ? | 1% | -14% | -19% | . | . | . | . | . | -13%
Cc1c(NC(=O)COC(=O)c2cc(-c3cccc4ccccc34)nc3ccccc23)c(=O)n(-c2ccccc2)n1C | -3% | -2% | ? | -4% | -20% | -9% | . | . | . | . | . | ?
COc1ccc(N2Cc3cccc(C(=O)NC(C)CCc4ccco4)c3C2=O)cc1 (centres undefined) | 5% | ? | 7.9µM* | 11µM* | 35µM* | ? | -14% | 3% | 11µM* | -16% | 35µM* | 10µM* | RECQ1 ADP FP=-11%[91.9 µM]
CN(C)CCC=C1c2ccccc2C=Cc2ccccc21 | 1% | 15% | -1% | 2% | 2% | -5% | . | -12%[57.1 µM] | -13% | . | . | .
CC(=O)c1cccc(Nc2cc(C)nc3nc(-c4ccccc4C)nn23)c1 | -2% | 1% | . | . | . | -7% | . | . | . | . | . | .
CCCn1nnc(NC(=S)NC(=O)/C=C/c2ccco2)n1 | 15% | -1% | ? | ? | ? | -1% | . | . | . | . | . | -5%
CCN(CC)CCCC(C)Nc1c2ccc(Cl)cc2nc2ccc(OC)cc12 (centres undefined) | . | -6% | ? | 28µM* | . | ? | . | 7.9µM* | 16µM* | . | 32µM* | . | RECQ1 ADP FP=6.3µM*
